Data reported in the supplement of paper PMC10849652.
The full data set covers some 7,900 targets. This sample favours those with a hit. About 0.6% of all pairs of compound and target were hits.

Experiments:
Experiment in all cases: log2 fold change, soluble protein after heating vs DMSO (PISA); higher = thermal stabilisation; K562 cells, 10 uM, 30 min; active = over 0.2 and 3.5 SD of the protein, either way, in both replicates (recomputed)
[1] = compound: CS(=O)(=O)c1ccc(-c2cnc(N)c(C(=O)Nc3ccccc3)n2)cc1
In short: (§1)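 Aliquots of K562 cells (2×10^6 cells/mL) treated with 10 μM compound for 30 min were heated for 3 min over 48°C-58°C. After pooling and extraction in PBS with 0.5% NP-40 at 4°C, soluble protein from a 21,000xg, 90 min spin was quantified by TMTpro 16plex LC-MS/MS with channel sums equalised. Thermal stability is expressed against control samples, from duplicates, as a log2 fold change.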

crizotinib = compound: C[C@@H](Oc1cc(-c2cnn(C3CCNCC3)c2)cnc1N)c1c(Cl)ccc(F)c1Cl [crizotinib]
In short: as §1

[2] = compound: C[C@@H]1COCCN1C2=NC(=NC(=C2)C3(CC3)S(=O)(=O)C)C4=C5C=CNC5=CC=C4
In short: as §1

[3] = compound: C[C@H](C1=CC=C(C=C1)C(=O)NC2=C3C=CNC3=NC=C2)N
In short: as §1

duvelisib = compound: C[C@H](Nc1ncnc2nc[nH]c12)c1cc2cccc(Cl)c2c(=O)n1-c1ccccc1 [duvelisib]
In short: as §1

gandotinib = compound: Cc1cc(Nc2cc(CN3CCOCC3)c3nc(C)c(Cc4ccc(Cl)cc4F)n3n2)n[nH]1 [gandotinib]
In short: as §1

tozasertib = compound: Cc1cc(Nc2cc(N3CCN(C)CC3)nc(Sc3ccc(NC(=O)C4CC4)cc3)n2)n[nH]1 [tozasertib]
In short: as §1

[4] = compound: Cc1cc(SCc2sc(-c3ccc(C(F)(F)F)cc3)nc2C)ccc1OCC(=O)O
In short: as §1

doramapimod = compound: Cc1ccc(-n2nc(C(C)(C)C)cc2NC(=O)Nc2ccc(OCCN3CCOCC3)c3ccccc23)cc1 [doramapimod]
In short: as §1

ispinesib = compound: Cc1ccc(C(=O)N(CCCN)[C@@H](c2nc3cc(Cl)ccc3c(=O)n2Cc2ccccc2)C(C)C)cc1 [ispinesib]
In short: as §1

bafetinib = compound: Cc1ccc(NC(=O)c2ccc(CN3CC[C@H](N(C)C)C3)c(C(F)(F)F)c2)cc1Nc1nccc(-c2cncnc2)n1 [bafetinib]
In short: as §1

[5] = compound: Cc1cccc(CC(=O)N2CCc3c2ccc(-c2cn(C)c4ncnc(N)c24)c3F)n1
In short: as §1

nilotinib = compound: Cc1cn(-c2cc(NC(=O)c3ccc(C)c(Nc4nccc(-c5cccnc5)n4)c3)cc(C(F)(F)F)c2)cn1 [nilotinib]
In short: as §1

[6] = compound: Cc1nc(Nc2n[nH]c3c2CN(C(=O)N[C@H](CN(C)C)c2ccccc2)C3(C)C)c2sccc2n1
In short: as §1

dasatinib = compound: Cc1nc(Nc2ncc(C(=O)Nc3c(C)cccc3Cl)s2)cc(N2CCN(CCO)CC2)n1 [dasatinib]
In short: as §1

[7] = compound: Cc1ncc(-c2ccnc(Nc3ccc(S(C)(=O)=O)cc3)n2)n1C(C)C
In short: as §1

[8] = compound: Cn1cc(-c2ccc3c(c2)CCN3C(=O)Cc2cccc(C(F)(F)F)c2)c2c(N)ncnc21
In short: as §1

[9] = compound: Cn1cc(-c2ccc3nnc(C(F)(F)c4ccc5ncccc5c4)n3n2)cn1
In short: as §1

tipifarnib = compound: Cn1cncc1[C@@](N)(c1ccc(Cl)cc1)c1ccc2c(c1)c(-c1cccc(Cl)c1)cc(=O)n2C [tipifarnib]
In short: as §1

mubritinib = compound: FC(F)(F)c1ccc(/C=C/c2nc(COc3ccc(CCCCn4ccnn4)cc3)co2)cc1 [mubritinib]
In short: as §1

Measured: log2 fold change

CSNK1D (UniProt P48730)
Sequence of UniProt P48730 (P48730 whole entry, looked up): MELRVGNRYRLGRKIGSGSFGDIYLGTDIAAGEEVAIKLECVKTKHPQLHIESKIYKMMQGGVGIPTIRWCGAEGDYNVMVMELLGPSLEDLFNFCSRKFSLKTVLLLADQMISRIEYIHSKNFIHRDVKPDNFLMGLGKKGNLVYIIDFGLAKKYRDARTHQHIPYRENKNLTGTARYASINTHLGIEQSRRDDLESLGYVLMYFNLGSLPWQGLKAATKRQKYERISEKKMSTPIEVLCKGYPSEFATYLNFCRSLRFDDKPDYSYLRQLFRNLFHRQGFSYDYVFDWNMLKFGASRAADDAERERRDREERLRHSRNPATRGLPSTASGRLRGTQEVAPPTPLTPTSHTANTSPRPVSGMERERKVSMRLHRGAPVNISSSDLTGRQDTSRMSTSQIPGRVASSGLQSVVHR
inactive: [1] 0.12 | crizotinib -0.103 | [2] -0.246 | [3] 0.055 | duvelisib -0.039 | gandotinib 0.054 | tozasertib -0.028 | [4] 0.069 | doramapimod 0.109 | ispinesib -0.116 | bafetinib 0.1 | [5] 0.064 | nilotinib -0.025 | [6] 0.073 | dasatinib 0.119 | [7] 0.241 | [8] -0.083 | [9] -0.042 | tipifarnib 0.051 | mubritinib -0.148

CNOT4 isoform 6 (UniProt O95628)
Sequence of UniProt O95628 (O95628 whole entry, looked up): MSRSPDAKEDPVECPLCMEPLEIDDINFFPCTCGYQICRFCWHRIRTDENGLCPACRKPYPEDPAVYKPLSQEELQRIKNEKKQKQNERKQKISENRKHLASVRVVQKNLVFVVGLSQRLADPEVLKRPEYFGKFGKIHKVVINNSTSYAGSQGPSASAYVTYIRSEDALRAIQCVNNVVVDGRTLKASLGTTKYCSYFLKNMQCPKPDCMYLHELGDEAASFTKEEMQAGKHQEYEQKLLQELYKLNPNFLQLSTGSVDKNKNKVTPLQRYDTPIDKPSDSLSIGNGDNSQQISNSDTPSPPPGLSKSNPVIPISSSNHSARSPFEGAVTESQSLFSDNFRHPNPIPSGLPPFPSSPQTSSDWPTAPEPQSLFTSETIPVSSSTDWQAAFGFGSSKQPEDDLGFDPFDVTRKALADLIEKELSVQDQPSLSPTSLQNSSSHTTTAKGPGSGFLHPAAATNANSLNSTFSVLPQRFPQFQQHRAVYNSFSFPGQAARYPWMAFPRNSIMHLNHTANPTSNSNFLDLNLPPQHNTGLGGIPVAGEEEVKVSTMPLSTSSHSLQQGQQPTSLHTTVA
inactive: [1] 0.007 | crizotinib 0.031 | [2] 0.056 | [3] -0.076 | duvelisib 0.06 | gandotinib -0.005 | tozasertib -0.009 | [4] 0.014 | doramapimod -0.02 | ispinesib 0.066 | bafetinib -0.088 | [5] -0.036 | nilotinib -0.024 | [6] -0.042 | dasatinib -0.034 | [7] -0.003 | [8] 0.021 | [9] 0.033 | tipifarnib 0.027 | mubritinib 0.023

CRK (UniProt P46108)
Sequence of UniProt P46108 (P46108 whole entry, looked up): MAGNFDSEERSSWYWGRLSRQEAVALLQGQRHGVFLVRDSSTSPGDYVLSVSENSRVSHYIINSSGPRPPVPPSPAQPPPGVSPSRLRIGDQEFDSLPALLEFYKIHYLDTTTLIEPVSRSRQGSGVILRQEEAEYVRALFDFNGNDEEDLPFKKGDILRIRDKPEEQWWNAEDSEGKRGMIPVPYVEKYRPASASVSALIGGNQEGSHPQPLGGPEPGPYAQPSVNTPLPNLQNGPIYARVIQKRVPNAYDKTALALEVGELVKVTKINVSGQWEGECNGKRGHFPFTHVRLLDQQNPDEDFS
inactive: [1] 0.043 | [2] 0.008 | [3] -0.064 | duvelisib -0.025 | gandotinib -0.096 | tozasertib -0.254 | [4] 0.058 | doramapimod 0.01 | ispinesib -0.004 | [5] -0.02 | [6] -0.136 | [7] 0.036 | [8] -0.007 | [9] 0.03 | tipifarnib 0.026 | mubritinib 0.075
active: crizotinib -1.02 | bafetinib -0.586 | nilotinib -0.826 | dasatinib -0.883

CD81 (UniProt P60033)
Sequence of UniProt P60033 (P60033 whole entry, looked up): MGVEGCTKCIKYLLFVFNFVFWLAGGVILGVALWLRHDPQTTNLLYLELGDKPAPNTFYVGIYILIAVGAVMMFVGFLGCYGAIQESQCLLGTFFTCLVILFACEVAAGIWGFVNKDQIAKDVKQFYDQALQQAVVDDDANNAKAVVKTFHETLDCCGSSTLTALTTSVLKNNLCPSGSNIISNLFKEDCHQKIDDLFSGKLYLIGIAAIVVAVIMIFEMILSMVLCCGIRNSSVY
inactive: [1] -0.03 | crizotinib 0.162 | [2] 0.107 | [3] -0.232 | duvelisib -0.041 | gandotinib 0.019 | tozasertib -0.007 | [4] -0.084 | doramapimod -0.025 | ispinesib 0.207 | bafetinib 0.089 | [5] -0.026 | nilotinib 0.051 | [6] 0.016 | dasatinib 0.079 | [7] -0.015 | [8] 0.108 | [9] 0.131 | tipifarnib 0.041 | mubritinib 0.05

CHAC2 (UniProt Q8WUX2)
Sequence of UniProt Q8WUX2 (Q8WUX2 whole entry, looked up): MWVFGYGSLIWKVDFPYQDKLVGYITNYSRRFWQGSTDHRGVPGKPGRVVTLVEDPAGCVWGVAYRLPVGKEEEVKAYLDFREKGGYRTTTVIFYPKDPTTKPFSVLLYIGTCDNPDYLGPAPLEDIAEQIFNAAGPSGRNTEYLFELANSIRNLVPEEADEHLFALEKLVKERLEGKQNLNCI
inactive: [1] 0.026 | crizotinib 0.048 | [2] 0.021 | [3] -0.071 | duvelisib 0.04 | gandotinib -0.014 | tozasertib 0.059 | [4] 0.008 | doramapimod -0.021 | ispinesib 0.071 | bafetinib -0.052 | [5] -0.003 | nilotinib 0.078 | [6] -0.153 | dasatinib 0.012 | [7] 0.012 | [8] -0.004 | [9] -0.006 | tipifarnib -0.037 | mubritinib 0.045

CPSF1 (UniProt Q10570)
Sequence of UniProt Q10570 (Q10570 whole entry, looked up): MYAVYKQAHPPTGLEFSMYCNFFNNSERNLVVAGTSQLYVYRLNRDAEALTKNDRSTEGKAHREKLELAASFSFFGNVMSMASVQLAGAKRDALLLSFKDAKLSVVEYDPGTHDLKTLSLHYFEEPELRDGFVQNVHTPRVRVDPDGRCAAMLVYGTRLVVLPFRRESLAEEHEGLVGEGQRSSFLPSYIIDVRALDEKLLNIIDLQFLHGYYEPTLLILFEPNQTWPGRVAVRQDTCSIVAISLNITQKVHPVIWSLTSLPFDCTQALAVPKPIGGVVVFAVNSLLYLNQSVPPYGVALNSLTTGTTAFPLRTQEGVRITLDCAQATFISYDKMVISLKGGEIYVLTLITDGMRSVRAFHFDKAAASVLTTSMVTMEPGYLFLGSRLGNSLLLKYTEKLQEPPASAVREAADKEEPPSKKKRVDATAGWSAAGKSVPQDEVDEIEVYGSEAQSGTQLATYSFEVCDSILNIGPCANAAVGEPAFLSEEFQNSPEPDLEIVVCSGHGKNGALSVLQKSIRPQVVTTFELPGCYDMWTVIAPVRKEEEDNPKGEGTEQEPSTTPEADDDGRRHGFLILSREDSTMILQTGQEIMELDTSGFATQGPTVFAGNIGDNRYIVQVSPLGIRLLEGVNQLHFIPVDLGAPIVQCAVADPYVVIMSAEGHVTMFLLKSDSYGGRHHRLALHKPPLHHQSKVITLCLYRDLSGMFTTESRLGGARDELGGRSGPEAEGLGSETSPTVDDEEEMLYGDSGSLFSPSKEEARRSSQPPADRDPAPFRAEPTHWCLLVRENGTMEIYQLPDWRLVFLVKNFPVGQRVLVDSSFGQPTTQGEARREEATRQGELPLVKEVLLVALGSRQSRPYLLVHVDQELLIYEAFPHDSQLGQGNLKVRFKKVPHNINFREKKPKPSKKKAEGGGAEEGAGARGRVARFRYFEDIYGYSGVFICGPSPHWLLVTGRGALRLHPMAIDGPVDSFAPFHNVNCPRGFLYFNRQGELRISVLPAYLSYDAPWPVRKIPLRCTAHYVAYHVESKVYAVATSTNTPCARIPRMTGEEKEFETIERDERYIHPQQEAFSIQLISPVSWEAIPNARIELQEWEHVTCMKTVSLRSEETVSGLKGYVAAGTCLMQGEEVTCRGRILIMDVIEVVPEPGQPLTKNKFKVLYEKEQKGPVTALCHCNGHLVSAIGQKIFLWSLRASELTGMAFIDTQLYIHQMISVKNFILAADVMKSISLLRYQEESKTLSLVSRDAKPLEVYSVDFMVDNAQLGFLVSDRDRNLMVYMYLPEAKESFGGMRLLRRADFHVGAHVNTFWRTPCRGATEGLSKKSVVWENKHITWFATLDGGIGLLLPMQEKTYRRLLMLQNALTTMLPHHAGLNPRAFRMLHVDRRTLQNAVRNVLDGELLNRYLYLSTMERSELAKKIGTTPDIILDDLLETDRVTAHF
inactive: [1] -0.015 | crizotinib -0.021 | [2] -0.185 | [3] 0.048 | duvelisib 0.064 | gandotinib -0.068 | tozasertib -0.032 | [4] 0.161 | doramapimod 0.09 | ispinesib 0.036 | bafetinib 0.026 | [5] -0.007 | nilotinib 0.065 | [6] -0.002 | dasatinib -0.037 | [7] -0.014 | [8] -0.077 | [9] -0.14 | tipifarnib 0.026 | mubritinib -0.007

CSTF3 (UniProt Q12996)
Sequence of UniProt Q12996 (Q12996 whole entry, looked up): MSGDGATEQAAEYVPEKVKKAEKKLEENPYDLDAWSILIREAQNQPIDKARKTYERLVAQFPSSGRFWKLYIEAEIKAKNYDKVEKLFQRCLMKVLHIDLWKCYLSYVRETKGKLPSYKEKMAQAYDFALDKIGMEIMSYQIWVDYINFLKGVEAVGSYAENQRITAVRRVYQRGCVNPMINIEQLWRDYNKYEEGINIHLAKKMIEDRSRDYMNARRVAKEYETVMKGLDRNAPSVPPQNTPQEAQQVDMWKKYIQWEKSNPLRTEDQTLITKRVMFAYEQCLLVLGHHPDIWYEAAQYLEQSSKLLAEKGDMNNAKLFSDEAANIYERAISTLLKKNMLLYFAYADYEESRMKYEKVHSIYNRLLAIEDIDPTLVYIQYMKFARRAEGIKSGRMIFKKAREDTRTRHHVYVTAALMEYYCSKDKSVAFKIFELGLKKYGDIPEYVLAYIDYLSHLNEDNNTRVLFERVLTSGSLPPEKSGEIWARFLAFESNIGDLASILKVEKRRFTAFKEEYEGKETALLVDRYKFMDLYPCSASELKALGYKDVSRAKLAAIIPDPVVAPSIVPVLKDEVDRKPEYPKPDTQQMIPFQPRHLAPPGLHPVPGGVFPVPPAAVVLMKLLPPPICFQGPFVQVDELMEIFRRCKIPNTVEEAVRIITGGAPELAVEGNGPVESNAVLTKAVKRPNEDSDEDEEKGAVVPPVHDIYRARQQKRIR
inactive: [1] 0.004 | crizotinib -0.07 | [2] 0.025 | [3] 0.019 | duvelisib 0.061 | gandotinib 0 | tozasertib -0.021 | [4] -0.031 | doramapimod -0.022 | ispinesib 0.082 | bafetinib -0.004 | [5] 0.044 | nilotinib -0.044 | [6] 0.176 | dasatinib -0.021 | [7] 0.158 | [8] -0.009 | [9] -0.01 | tipifarnib 0.009 | mubritinib 0.019

COPS4 (UniProt Q9BT78)
Sequence of UniProt Q9BT78 (Q9BT78 whole entry, looked up): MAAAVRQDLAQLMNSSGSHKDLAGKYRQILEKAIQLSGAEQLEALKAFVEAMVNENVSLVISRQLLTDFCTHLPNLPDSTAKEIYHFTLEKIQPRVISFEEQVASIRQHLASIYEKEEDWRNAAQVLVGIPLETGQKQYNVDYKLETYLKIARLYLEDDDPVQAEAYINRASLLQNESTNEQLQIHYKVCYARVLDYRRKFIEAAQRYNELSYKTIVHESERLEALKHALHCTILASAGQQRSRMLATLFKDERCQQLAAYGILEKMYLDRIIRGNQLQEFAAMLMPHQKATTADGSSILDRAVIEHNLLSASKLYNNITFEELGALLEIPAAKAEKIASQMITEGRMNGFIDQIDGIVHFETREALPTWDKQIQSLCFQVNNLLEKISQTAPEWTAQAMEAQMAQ
inactive: [1] -0.01 | crizotinib 0.112 | [2] 0.064 | [3] -0.064 | duvelisib 0.029 | gandotinib 0.022 | tozasertib 0.036 | [4] 0.002 | doramapimod -0.014 | ispinesib 0.086 | bafetinib 0.003 | [5] 0 | nilotinib 0 | [6] -0.01 | dasatinib -0.023 | [7] 0.007 | [8] 0.031 | [9] 0.003 | tipifarnib -0.012 | mubritinib 0.031
